Structures can show the parent of a compound that is named as a salt. A number with no mark means an inactive call.
What was measured:
Conditions in all cases: 20 µM
[1] = tested on: Salmonella enterica typhimurium; experiment: growth AUC normalised to DMSO control (fraction of control); higher = less growth inhibition, active = hit call of the paper
How it was run: (§1)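 Pathogens were passaged twice under anaerobic conditions, then inoculated into pre-reduced mGAM plates at a starting OD578 of 0.01, with compound at 20 μM and 1% DMSO, and sealed with breathable membranes. For Haemophilus parainfluenzae, the medium was supplemented with hemin and NAD. OD578 was read every hour for 24 h in three biological replicates. Growth-curve AUC was calculated by the trapezoidal rule up to the exponential-to-stationary transition and normalised to DMSO controls on the same plate.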

Shigella flexneri = experiment: as above
How it was run: as §1

Vibrio cholerae = experiment: as above
How it was run: as §1

[2] = tested on: Yersinia pseudotuberculosis; experiment: as above
How it was run: as §1

P. vulgatus RND KO = experiment: growth AUC normalised to DMSO control (median) (fraction of control); higher = less growth inhibition, active = hit call of the paper
How it was run: (§2)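 Anaerobic growth was tracked hourly at OD578 for 24 h in 96-well plates of mGAM seeded at OD578 0.01 with each approved-drug library compound at 20 μM and 1% DMSO. Strains had first been passaged twice overnight without oxygen. Three biological replicates were run. The reported median is the area under the curve, calculated by the trapezoidal rule on curves truncated at entry into stationary phase and normalised to vehicle wells on the same plate.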

P. vulgatus WT = experiment: as above
How it was run: as §2

[3] = tested on: S. enterica typhimurium WT; experiment: as above
How it was run: as §2

[4] = tested on: S. enterica typhimurium tolC KO; experiment: as above
How it was run: as §2
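For growth AUC normalised to DMSO control (median) in this document: active when median AUC fell below 0.1.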

| Structure (SMILES) | growth AUC normalised to DMSO control [1] | growth AUC normalised to DMSO control (Shigella flexneri) | growth AUC normalised to DMSO control (Vibrio cholerae) | growth AUC normalised to DMSO control [2] | growth AUC normalised to DMSO control (P. vulgatus RND KO) | growth AUC normalised to DMSO control (P. vulgatus WT) | growth AUC normalised to DMSO control [3] | growth AUC normalised to DMSO control [4] |
| --- | --- | --- | --- | --- | --- | --- | --- | --- |
| CN1CCc2cccc3c2[C@H]1Cc1ccc(O)c(O)c1-3 [R(-) Apomorphine hydrochloride hemihydrate] | 0.999 | 1 | 1.01 | 1.02 | 1.02 | 1.05 | 1.01 | 0.983 |
| C#CCN(C)CCCOc1ccc(Cl)cc1Cl [Clorgyline hydrochloride] | 0.966 | 0.955 | 0.862 (active) | 0.994 | 0.999 | 1.01 | 0.976 | 0.93 |
| CNc1ncnc2c1ncn2[C@@H]1O[C@H](CO)[C@@H](O)[C@H]1O [N6-methyladenosine] | 0.972 | 1.03 | 1 | 0.97 | 0.998 | 1.02 | 1.02 | 1.01 |
| C=CC1=C(C(=O)O)N2C(=O)[C@@H](NC(=O)/C(=N\OCC(=O)O)c3csc(N)n3)[C@H]2SC1 [Cefixime] | 0.00409 (active) | 0.0268 (active) | 0.0803 (active) | 0.0395 (active) | 0.0155 (active) | 0.0102 (active) | 0.012 (active) | 0.00361 (active) |
| O=C(O)COC(=O)Cc1ccccc1Nc1c(Cl)cccc1Cl [Aceclofenac] | 0.995 | 0.979 | 0.979 | 0.999 | 0.995 | 0.983 | 1.01 | 0.998 |
| N=C(N)NS(=O)(=O)c1ccc(N)cc1 [Sulfaguanidine] | 1.01 | 0.98 | 1.04 | 1.04 | 1.06 | 1.05 | 0.999 | 1 |
| CCC(=O)O[C@]1(C(=O)CCl)[C@@H](C)C[C@H]2[C@@H]3CCC4=CC(=O)C=C[C@]4(C)[C@@]3(F)[C@@H](O)C[C@@]21C [Clobetasol propionate] | 1.01 | 1.04 | 1.02 | 1.01 | 1.02 | 1.05 | 1 | 0.927 |
| O=C(O)c1cn(-c2ccc(F)cc2)c2cc(N3CCNCC3)c(F)cc2c1=O [Sarafloxacin] | 0.0114 (active) | 0.0236 (active) | 0.0367 (active) | 0.0409 (active) | 0.0128 (active) | 0.0174 (active) | 0.00503 (active) | 0.0079 (active) |
| C#C[C@]1(OC(C)=O)CC[C@H]2[C@@H]3CCC4=CC(=NO)CC[C@@H]4[C@H]3CC[C@@]21CC (mixture of isomers) [Norgestimate] | 0.995 | 0.971 | 0.984 | 0.988 | 0.836 | 0.88 | 0.999 | 0.955 |
| Cn1cnc2c1c(=O)[nH]c(=O)n2C [Theobromine] | 1.03 | 1.08 | 1.04 | 1.03 | 1.02 | 1.03 | 1.01 | 1.01 |
| c1ccc2c(CC3=NCCN3)cccc2c1 [Naphazoline hydrochloride] | 0.994 | 1.01 | 1.01 | 1 | 0.958 | 0.943 | 0.992 | 0.999 |
| CC(C)(Oc1ccc(CCNC(=O)c2ccc(Cl)cc2)cc1)C(=O)O [Bezafibrate] | 0.976 | 0.959 | 0.988 | 0.994 | 0.976 | 1 | 0.998 | 0.99 |
| C[C@]12CC[C@@H]3c4ccc(O)cc4CC[C@H]3[C@@H]1CCC2=O [Estrone] | 0.984 | 0.96 | 0.0258 (active) | 0.975 | 0.977 | 0.964 | 0.999 | 0.974 |
| CC(Oc1ccccc1)C(=O)N[C@@H]1C(=O)N2[C@@H]1SC(C)(C)[C@@H]2C(=O)O (some centres not stated) [Phenethicillin potassium salt] | 1.01 | 1.02 | 1 | 0.898 (active) | 0.0155 (active) | 0.00969 (active) | 1 | 0.00227 (active) |
| CC(=O)N[C@@H](CC(=O)O)C(=O)N[C@@H](CCC(=O)O)C(=O)O [Spaglumic acid] | 1.03 | 1.01 | 1.02 | 1.02 | 1.01 | 1.04 | 1.01 | 1 |
| C#C[C@]1(O)CC[C@H]2[C@@H]3CCC4=Cc5oncc5C[C@]4(C)[C@H]3CC[C@@]21C [Danazol] | 0.994 | 0.971 | 0.991 | 0.954 | 0.982 | 0.992 | 1 | 0.983 |
| NC[C@@H]1O[C@@H](O[C@H]2[C@H](O)[C@@H](O[C@H]3O[C@H](CO)[C@@H](O)[C@H](N)[C@H]3O)[C@H](N)C[C@@H]2N)[C@@H](O)[C@H](O)[C@H]1O [Kanamycin A sulfate] | 1.01 | 1.03 | 1.05 | 1 | 1.01 | 0.992 | 1.01 | 1.01 |
| CCN(CC)CCNC(=O)c1cc(S(C)(=O)=O)ccc1OC [Tiapride hydrochloride] | 0.985 | 0.992 | 1 | 1.01 | 0.961 | 0.952 | 0.992 | 0.999 |
| NC[C@@H]1O[C@H](O[C@H]2[C@@H](O)[C@H](O[C@@H]3[C@@H](O)[C@H](N)C[C@H](N)[C@H]3O[C@H]3O[C@H](CO)[C@@H](O)[C@H](O)[C@H]3N)O[C@@H]2CO)[C@H](N)[C@@H](O)[C@@H]1O [Paromomycin sulfate] | 1.01 | 0.993 | 1.01 | 0.997 | 1 | 0.991 | 1 | 1 |
| Nc1nc(=O)c2c([nH]1)NC[C@@H](CNc1ccc(C(=O)N[C@@H](CCC(=O)O)C(=O)O)cc1)N2C=O [Folinic acid calcium salt] | 1 | 0.999 | 1.01 | 1 | 1.01 | 1.04 | 1 | 1 |
| Nc1nc(F)nc2c1ncn2[C@@H]1O[C@H](CO)[C@@H](O)[C@@H]1O [Fludarabine] | 0.963 | 0.933 | 0.997 | 0.988 | 0.994 | 0.999 | 0.994 | 0.991 |
| Clc1ccccc1C(c1ccccc1)(c1ccccc1)n1ccnc1 [Clotrimazole] | 0.992 | 1.02 | 0.932 | 0.985 | 0.952 | 0.954 | 0.995 | 0.829 |
| N[C@@H](C(=O)N[C@@H]1C(=O)N2C(C(=O)O)=C(Cl)CS[C@H]12)c1ccccc1 [Cefaclor hydrate] | 0.492 (active) | 0.153 (active) | 1.03 | 0.209 (active) | 1.04 | 1.05 | 1.07 | 1.01 |
| CC(=O)OCC(=O)[C@@]1(O)CC[C@H]2[C@@H]3CCC4=CC(=O)CC[C@]4(C)[C@H]3[C@@H](O)C[C@@]21C [Cortisol acetate] | 1.03 | 0.997 | 1 | 1 | 1 | 1.03 | 1.01 | 1 |
| COc1ccc([C@@H]2CC(=O)c3c(O)cc(O[C@@H]4O[C@H](CO[C@@H]5O[C@@H](C)[C@H](O)[C@@H](O)[C@H]5O)[C@@H](O)[C@H](O)[C@H]4O)cc3O2)cc1O [Hesperidin] | 1.03 | 1.04 | 1.07 | 1.01 | 1.03 | 1 | 1 | 1.01 |
| CN1CCN(C(c2ccccc2)c2ccccc2)CC1 [Cyclizine hydrochloride] | 0.987 | 1.01 | 0.982 | 0.995 | 1.02 | 1.04 | 1.01 | 0.998 |
| N=C(N)NCc1cccc(I)c1 [Iobenguane sulfate] | 1.03 | 1.03 | 1.06 | 1.01 | 1.09 | 1.1 | 1.01 | 1 |
| CO/N=C(\C(=O)N[C@@H]1C(=O)N2C(C(=O)O)=C(COC(C)=O)CS[C@H]12)c1csc(N)n1 [Cefotaxime sodium salt] | 0.00568 (active) | 0.0409 (active) | 0.0691 (active) | 0.0555 (active) | 0.00835 (active) | 0.0141 (active) | 0.00974 (active) | 0.00366 (active) |
| O=C(O)Cc1ccccc1Nc1c(Cl)cccc1Cl [Diclofenac sodium] | 0.975 | 0.957 | 0.973 | 0.982 | 0.95 | 0.964 | 1 | 0.997 |
